According to PubChem BioAssay (NCI):
The panel holds about 79,000 compounds, 15% with a hit somewhere; the sample as a whole holds those more often. Activity calls are given as the source filed them. No stated cut-off is given here; in the data, active means growth inhibition above about 70%; inactive means the rest.

Columns and labels:
[1] = NCI Yeast Anticancer Drug Screen. Data for the rad52 strain (AID 147);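 further: 0% = growth of vehicle-treated control cultures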; conditions: S. cerevisiae rad52 mutant growth inhibition, stronger effect = higher value
How it was run: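 Measured: yeast growth inhibition. System: strain with a defined DNA damage repair alteration. Reference: vehicle-treated control cultures.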

[2] = NCI Yeast Anticancer Drug Screen. Data for the wt1 strain (AID 149);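 further: 0% = growth of vehicle-treated wt1 cultures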; conditions: S. cerevisiae wt1 strain (SPY 50644) growth inhibition, stronger effect = higher value
How it was run: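 wt1 yeast, compound-treated; % growth inhibition vs vehicle control.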

[3] = NCI Yeast Anticancer Drug Screen. Data for the rad50EPP+ strain (AID 151);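 further: 0% = growth of vehicle-treated control cultures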; conditions: S. cerevisiae rad50 mutant strain, stronger effect = higher value
How it was run: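 One strain with a rad50 alteration (rad50EPP+) was compound-treated, its growth then compared to that of vehicle controls.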

[4] = NCI Yeast Anticancer Drug Screen. Data for the mgt1 strain (AID 153); conditions: S. cerevisiae mgt1 mutant growth inhibition, stronger effect = higher value
How it was run: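 After exposure of the mgt1 yeast mutant to compound, growth was measured and reported as inhibition compared with vehicle controls.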

[5] = NCI Yeast Anticancer Drug Screen. Data for the rad50 strain (AID 155);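 further: 0% = growth of vehicle-only cultures of the same strain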; conditions: S. cerevisiae rad50 strain growth inhibition, stronger effect = higher value
How it was run: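 Genetically altered yeast (DNA repair pathway); compound treatment; growth inhibition vs vehicle ctrl.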

[6] = NCI Yeast Anticancer Drug Screen. Data for the mec2-1 strain (AID 157); conditions: S. cerevisiae mec2-1 strain, stronger effect = higher value
How it was run: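 Test agents were screened against the mec2-1 yeast strain, with defined DNA repair or cell cycle alteration. Growth was scored as inhibition against vehicle-only controls.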

[7] = NCI Yeast Anticancer Drug Screen. Data for the CLN2oe strain (AID 163);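 further: 0% = growth of vehicle-only control cultures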; conditions: S. cerevisiae CLN2oe strain, stronger effect = higher value
How it was run: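 Here, growth inhibition in a cell-cycle-altered yeast strain after compound exposure was quantified against vehicle control growth.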

[8] = NCI Yeast Anticancer Drug Screen. Data for the cln2 rad14 strain (AID 165);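 further: 0% = growth equal to vehicle treated cultures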; conditions: S. cerevisiae cln2 rad14 strain, stronger effect = higher value
How it was run: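 Growth of compound-exposed yeast (cln2 rad14 genotype) measured and expressed as inhibition relative to vehicle.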

[9] = NCI Yeast Anticancer Drug Screen. Data for the bub3 strain (AID 167); conditions: S. cerevisiae bub3 mutant strain, stronger effect = higher value
How it was run: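 Yeast carrying a defined mutation is treated with each compound, and growth is compared with that of vehicle-exposed cells to give inhibition.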

[10] = NCI Yeast Anticancer Drug Screen. Data for the wt2 strain (AID 169);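 further: 0% = growth of vehicle-treated yeast cultures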; conditions: S. cerevisiae wt2 strain growth inhibition, stronger effect = higher value
How it was run: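 Genetically defined yeast strains from a DNA-repair/cell-cycle panel were used. Compound-exposed yeast growth was measured, and the inhibition was calculated relative to vehicle treatment.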

[11] = NCI Yeast Anticancer Drug Screen. Data for the mlh1 strain (AID 171);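 further: 0% = growth of vehicle-treated control cultures of the same strain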; conditions: S. cerevisiae mlh1 strain growth inhibition, stronger effect = higher value
How it was run: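 Here the genetically defined yeast mutant is grown with each compound, and the extent to which its growth falls below that of vehicle-exposed cells is reported.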

[12] = NCI Yeast Anticancer Drug Screen. Data for the sgs1 strain (AID 173);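 further: 0% = growth of vehicle-only control cultures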; conditions: S. cerevisiae sgs1 mutant, stronger effect = higher value
How it was run: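 Relative growth inhibition, referenced to vehicle, was determined in a yeast strain with a defined alteration affecting DNA damage repair or cell cycle control after compound exposure.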

[13] = NCI Yeast Anticancer Drug Screen. Data for the mlh1 rad18 strain (AID 175); conditions: S. cerevisiae mlh1 rad18 strain growth inhibition, stronger effect = higher value
How it was run: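 In this whole-cell yeast screen, a strain with altered DNA damage repair is challenged with compound, and its growth is measured against matched vehicle-treated controls.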

[14] = NCI Yeast Anticancer Drug Screen. Data for the rad18 strain (AID 177); conditions: S. cerevisiae rad18 mutant growth inhibition, stronger effect = higher value
How it was run: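 Screen uses a yeast strain with a defined lesion in DNA damage repair; compound effect is read as loss of growth compared to untreated vehicle cultures.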

[15] = NCI Yeast Anticancer Drug Screen. Data for the rad14 strain (AID 159);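 further: 0% = growth of vehicle-treated control cultures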; conditions: S. cerevisiae rad14 strain growth inhibition, stronger effect = higher value
How it was run: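 Test compounds were applied to a repair-deficient yeast strain. Its growth was then compared with that of cultures given vehicle alone, and inhibition was expressed relative to those controls.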

[16] = NCI Yeast Anticancer Drug Screen. Data for the sgs1 mgt1 strain (AID 161);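 further: 0% = growth of cultures given vehicle only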; conditions: S. cerevisiae sgs1 mgt1 strain, stronger effect = higher value
How it was run: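 Test agents were incubated with a DNA-repair-mutant yeast strain. Growth was then read and compared against vehicle-treated controls.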

[17] = at 5.0 µM (retest, dose inferred, filed as 0.5)
[18] = at 50.0 µM (retest, dose inferred, filed as 5.0)

Measured: growth inhibition

NC1CCCCC1N.Nc1c(N=Nc2ccc(-c3ccc(N=Nc4cc(S(=O)(=O)[O-])c5ccccc5c4N)cc3)cc2)cc(S(=O)(=O)[O-])c2ccccc12.[OH3+].[OH3+].[Pt+4]
inactive: [1]; at 1.2 µM 0% | [1]; at 3.7 µM 4% | [1]; at 11.0 µM 47% | [1]; at 100.0 µM 65% | [2]; at 1.2 µM 1% | [2]; at 3.7 µM -43% | [2]; at 11.0 µM 26% | [2]; at 33.0 µM 35% | [3]; at 1.2 µM -7% | [3]; at 3.7 µM 13% | [3]; at 100.0 µM 60% | [4]; at 1.2 µM 1% | [4]; at 3.7 µM 12% | [5]; at 1.2 µM 2% | [5]; at 3.7 µM 1% | [5]; [17] 1% | [5]; at 11.0 µM 28% | [6]; at 1.2 µM 0% | [6]; at 3.7 µM 9% | [6]; at 11.0 µM 66% | [7]; at 1.2 µM 1% | [7]; at 3.7 µM -1% | [7]; at 11.0 µM 22% | [7]; at 100.0 µM 63% | [8]; [17] 66% | [8]; at 50.0 µM 69.8% | [9]; at 1.2 µM -1% | [9]; at 3.7 µM -1% | [9]; at 11.0 µM 54% | [9]; at 100.0 µM 68% | [10]; at 1.2 µM -1% | [10]; at 3.7 µM 10% | [11]; at 1.2 µM -1% | [11]; at 3.7 µM 7% | [11]; at 100.0 µM 65% | [12]; at 1.2 µM 4% | [12]; at 3.7 µM 22% | [14]; at 1.2 µM 1% | [14]; at 3.7 µM -2% | [14]; at 11.0 µM 25%
active: [1]; at 33.0 µM 80% | [2]; at 100.0 µM 92% | [3]; at 11.0 µM 91% | [3]; at 33.0 µM 88% | [4]; at 11.0 µM 90% | [4]; at 33.0 µM 94% | [4]; at 100.0 µM 84% | [5]; at 33.0 µM 89% | [5]; [18] 83% | [5]; at 50.0 µM 86.7% | [5]; at 100.0 µM 70% | [6]; [17] 88% | [6]; at 33.0 µM 92% | [6]; [18] 84% | [6]; at 50.0 µM 80.9% | [6]; at 100.0 µM 77% | [7]; at 33.0 µM 89% | [8]; [18] 78% | [9]; [17] 91% | [9]; at 33.0 µM 90% | [9]; [18] 83% | [9]; at 50.0 µM 82.5% | [10]; at 11.0 µM 86% | [10]; at 33.0 µM 90% | [10]; at 100.0 µM 70% | [11]; at 11.0 µM 81% | [11]; at 33.0 µM 90% | [12]; at 11.0 µM 95% | [12]; at 33.0 µM 93% | [12]; at 100.0 µM 80% | [13]; [17] 77% | [13]; [18] 78% | [13]; at 50.0 µM 85.2% | [14]; at 33.0 µM 88% | [14]; at 100.0 µM 71%

Cc1cc(=O)oc2c(C)c3occc(=O)c3cc12
active: [1]; at 100.0 µM 86% | [5]; at 50.0 µM 94.3% | [5]; at 100.0 µM 84% | [16]; at 50.0 µM 74.4% | [9]; at 50.0 µM 78%
inactive: [1]; at 1.2 µM 1% | [1]; at 3.7 µM 2% | [1]; at 11.0 µM 17% | [1]; at 33.0 µM 48% | [2]; at 1.2 µM 4% | [2]; at 3.7 µM -2% | [2]; at 11.0 µM 0% | [2]; at 33.0 µM 5% | [2]; at 100.0 µM 23% | [3]; at 1.2 µM -1% | [3]; at 3.7 µM -1% | [3]; at 11.0 µM 4% | [3]; at 33.0 µM 29% | [3]; at 100.0 µM 67% | [4]; at 1.2 µM -5% | [4]; at 3.7 µM 3% | [4]; at 11.0 µM -11% | [4]; at 33.0 µM -10% | [4]; at 100.0 µM 44% | [5]; at 1.2 µM -1% | [5]; at 3.7 µM 2% | [5]; [17] 24% | [5]; at 11.0 µM 18% | [5]; at 33.0 µM 59% | [5]; [18] 67% | [15]; at 1.2 µM 2% | [15]; at 3.7 µM 2% | [15]; at 11.0 µM 1% | [15]; at 33.0 µM 9% | [15]; at 100.0 µM 28% | [16]; [17] -10% | [16]; [18] 8% | [7]; at 1.2 µM -2% | [7]; at 3.7 µM -1% | [7]; at 11.0 µM 9% | [7]; at 33.0 µM 6% | [7]; at 100.0 µM 29% | [8]; [17] -17% | [8]; [18] 15% | [8]; at 50.0 µM 43.8% | [9]; at 1.2 µM -1% | [9]; at 3.7 µM -1% | [9]; [17] 12% | [9]; at 11.0 µM 3% | [9]; at 33.0 µM 5% | [9]; [18] 19% | [9]; at 100.0 µM 15% | [10]; at 1.2 µM -1% | [10]; at 3.7 µM -2% | [10]; at 11.0 µM 1% | [10]; at 33.0 µM 10% | [10]; at 100.0 µM 32% | [11]; at 1.2 µM -1% | [11]; at 3.7 µM 4% | [11]; at 11.0 µM 2% | [11]; at 33.0 µM 11% | [11]; at 100.0 µM 48% | [13]; [17] 11% | [13]; [18] 21% | [13]; at 50.0 µM 63.1% | [14]; at 1.2 µM -1% | [14]; at 3.7 µM -4% | [14]; at 11.0 µM -2% | [14]; at 33.0 µM 7% | [14]; at 100.0 µM 40%
